From PubChem BioAssay (Tox21) come the findings set out here.

Results filed as inconclusive are left out. Unmarked numbers belong to inactive results. The call rests on the fitted dose curve; in most records, active means well fitted cell-killing curve with a large enough effect in the repeat runs; inconclusive means weak or mixed curves, or effect the other way; inactive means no such curve, though single readings can be large or run the other way.
On the % scale 0 is the no-effect control and ±100 the full control effect.

This experiment can be described thus: qHTS assay to identify small molecule agonists of the RXR signaling pathway - cell viability counter screen (AID 1159529). Further: nearly all actives have a fitted effect of over 50% in size. The following applies: RXR-alpha-bla HEK293T viability, CellTiter-Glo, 16 h; series mostly up to 76.8 µM; activity change, negative = cytotoxicity: at the top concentration. The text has this:
National Center for Advancing Translational Sciences [NCATS]
NIH Chemical Genomics Center [NCGC]
U.S. Environmental Protection Agency [EPA]
National Institutes of Environmental Health Sciences [NIEHS]
National Toxicology Program [NTP]
U.S. Food and Drug Administration [FDA]
The Retinoid X receptor (RXR), a nuclear hormone receptor expressed in liver, spleen, placenta, epidermis, central nervous system. These receptors are able to form homo and heterodimers with other nuclear receptors and due to this heterodimerizing ability, RXR functions as master regulators producing diverse physiological effects. Three subtypes of RXR exist; alpha, beta and gamma. Retinoid X receptor alpha (RXR-alpha) has potential roles in metabolic signaling pathways, skin alopecia, dermal cysts, cardiac development, insulin sensitization etc. Therefore screening environmental chemicals on RXR-alpha signaling can be used for the studies focused on such therapeutic applications. For quantification of RXR-alpha ligands signaling, GeneBLAzer RXR alpha-UAS-bla HEK 293T (Life Technologies, Carlsbad, CA) cells containing a beta-lactamase reporter-gene under control of Retinoid X receptor-alpha response element were used to screen Tox21 10K library. The cytotoxicity of the Tox21 compound library against the RXR-alpha HEK 293T cell line was tested in parallel by measuring cell viability using CellTiter-Glo assay (Promega Corporation, Madison, WI) in the same wells.
Tox21 Assay Protocol Summary:
RXR-alpha HEK 293T cells were dispensed at 2,000 cells/6 uL of assay medium containing 2% charcoal-stripped FBS using a Multidrop Combi (ThermoFisher Scientific, Waltham, MA) dispenser. The assay was performed in black wall/clear-bottom 1536-well plates (Greiner Bio-One North America Inc. Monroe, NC). Tetraoctyl ammonium bromide was used as a positive control in the cytotoxicity screen. After the assay plates were incubated at 37 C and 5% CO2 for 5 hr, 23 nL of compounds dissolved in DMSO, positive control or DMSO only were transferred to the assay plate by a Pintool station (Kalypsys, San Diego, CA). The assay plates were incubated at 37 C and 5% CO2 for 16 hr. One uL of LiveBLAzer B/G FRET substrate (Life Technologies) was added using a Flying Reagent Dispenser (FRD) (Aurora Discovery, San Diego, CA) and the plates were incubated at room temperature for 2 hr. Fluorescence intensity (405 nm excitation, 460/530 nm emission) was measured using an Envision plate reader (PerkinElmer, Shelton, CT). For cytotoxicity, 4 uL/well of CellTiter-Glo reagent was added into the assay plates using an FRD. After 30 min incubation at room temperature, the luminescence intensity was measured using a ViewLux plate reader (PerkinElmer).
In general terms: In qHTS, concentration-response curves come from the screen itself.
Consider `NNC(=O)OCc1ccccc1`, for which the “activity change, negative = cytotoxicity” value was -5.21%. For the compound `O=C(OOC(=O)c1ccccc1)c1ccccc1`, the “activity change, negative = cytotoxicity” value was 5.27% [at 35.3 µM]. Take `CCCCCCCC(=O)N(C)C`: the “activity change, negative = cytotoxicity” value is 8.54%. The result for `CCCCCCCCCCCCCCCCN(C)C` reads 1.35% [at 6.97 µM]; that for `CCCCCCC(O)CO` (stereo not given), -9.16%. On to `CC(=O)/C=C/C=C1/C2CCC(C2)C1(C)C` (stereo not given), for which the “activity change, negative = cytotoxicity” value was -20.4% [at 35.3 µM]. For the compound `NC[C@H]1O[C@H](O[C@H]2[C@H](O)[C@@H](O[C@H]3O[C@H](CO)[C@@H](O)[C@H](N)[C@H]3O)[C@H](N)C[C@@H]2N)[C@H](N)[C@@H](O)[C@@H]1O`, the activity change, negative = cytotoxicity is 3.13% [at 15.8 µM].

`C[C@@H]1CC[C@@]2(OC1)O[C@H]1C[C@H]3[C@@H]4CC[C@H]5C[C@@H](O)CC[C@]5(C)[C@H]4CC(=O)[C@]3(C)[C@H]1[C@@H]2C`: the activity change, negative = cytotoxicity is -0.0245% [at 6.97 µM]. The same measure for `CCc1ncc(C)[nH]1`: 9.29%. As for `COc1cnc(NS(=O)(=O)c2ccc(N)cc2)nc1`, the “activity change, negative = cytotoxicity” value is 4.67% [at 35.3 µM]. The result for `O=C1CCCc2c(O)cccc21` reads 0.0023% [at 35.3 µM]; that for `COCCCOc1cc(C[C@@H](C[C@H](N)[C@@H](O)C[C@H](C(=O)NCC(C)(C)C(N)=O)C(C)C)C(C)C)ccc1OC`, 15.3% [at 35.3 µM]; that for `C[n+]1ccccc1/C=N/O`, 5.73% [at 35.3 µM]. In the case of `O=C1CC2(CCCC2)CC(=O)N1CCNCC1COc2ccccc2O1` (stereo not given), the “activity change, negative = cytotoxicity” value was -9.05% [at 35.3 µM]. Consider `Cc1cc2c(cc1CC(=O)c1sccc1S(=O)(=O)Nc1onc(C)c1Cl)OCO2`, for which the “activity change, negative = cytotoxicity” value is 6.88% [at 35.3 µM]. As for `CSC(=O)c1cccc2nnsc12`, the “activity change, negative = cytotoxicity” value is -5.62%.

Take `CCOC(=O)CN1CCCC1=O`: the “activity change, negative = cytotoxicity” value is 1.95% [at 35.3 µM]. Regarding `c1cc2ccc3ccc4ccc5cccc6c(c1)c2c3c4c56`, the activity change, negative = cytotoxicity was 0.199% [at 2.72 µM].

Regarding `Cc1ccc(Br)cc1`, the “activity change, negative = cytotoxicity” value was 0.493%. Regarding `CC(C)(C)OC(=O)c1ccccc1C(=O)O`, the “activity change, negative = cytotoxicity” value is 4.92%. The result for `CC(=O)Nc1ccc(OCCOCCOc2ccc(NC(C)=O)cc2)cc1` reads 4.7% [at 35.3 µM]; that for `CCCCCC(=O)CC`, 6.98%.

For `c1coc(Cn2cccc2)c1`, the “activity change, negative = cytotoxicity” value was -3.36%. For the compound `CCO[Si](CC(C)C)(OCC)OCC`, the “activity change, negative = cytotoxicity” value was -13%. In the case of `COC(=O)c1ccc(NC(C)=O)cc1OC`, the “activity change, negative = cytotoxicity” value is 11.5% [at 35.3 µM]. As to `CCCCN1C(=O)c2ccccc2C1=O`, the “activity change, negative = cytotoxicity” value is -1.93%. In the case of `CC(=O)SCC(CC(=O)c1ccc(C)cc1)C(=O)O` (stereo not given), the “activity change, negative = cytotoxicity” value is 1.91% [at 35.3 µM]. `O=P(O)(O)C(O)(Cc1cccnc1)P(=O)(O)O`: the “activity change, negative = cytotoxicity” value was -11% [at 35.3 µM]. With `CCCC[O][Al]([O]CCCC)[O]CCCC`, the “activity change, negative = cytotoxicity” value was -14.4%. Regarding `CCCCS`, the “activity change, negative = cytotoxicity” value is 0.911%. Regarding `COc1ccccc1N1CCN(CC(O)COc2cc(OC)c(OC)c(OC)c2)CC1` (stereo not given), the “activity change, negative = cytotoxicity” value is -2.79% [at 35.3 µM]. Turning to `CC(=O)OC1CCC(C(C)(C)C)CC1` (stereo not given), the “activity change, negative = cytotoxicity” value was -10.2%. For the compound `CC(=O)SC[C@@H](C)C(=O)N1CCC[C@H]1C(=O)N[C@@H](Cc1ccccc1)C(=O)O`, the “activity change, negative = cytotoxicity” value is 5.44% [at 35.3 µM]. In the case of `OCCC(F)(F)C(F)(F)C(F)(F)C(F)(F)C(F)(F)C(F)(F)F`, the “activity change, negative = cytotoxicity” value was -3.62%.

Regarding `CCCCCCCCCCCCCCCC/C=C/C1CC(=O)OC1=O` (stereo not given), the “activity change, negative = cytotoxicity” value was 0.188% [at 35.3 µM]. For the compound `CCCCCCCCCCCCCCBr`, the “activity change, negative = cytotoxicity” value is -0.591%. On to `CC(C)C(=O)Nc1cccc(C2CN3CCSC3=N2)c1` (stereo not given), for which the “activity change, negative = cytotoxicity” value is -1.75% [at 35.3 µM]. For the compound `CCOC(=O)CC(C(C)=O)C(C)=O`, the “activity change, negative = cytotoxicity” value was 0.179%. As to `CCCCCCCCS(=O)(=O)O`, the “activity change, negative = cytotoxicity” value was 0.278%. Take `C/C(=N\O)c1ccc(OCC(=O)N2CCCCC2)cc1`: the “activity change, negative = cytotoxicity” value is 5.67% [at 35.3 µM].
